High-throughput results from PubChem BioAssay.
Sampled rows, rich in hits. Any-hit rate of the full collection: about 3.8%.
FH mod: Identification of activators of human fumarate hydratase by quantitative high-throughput screening | 54,000 compounds, 0.22% hits | AID 1347055, 2019 | Potency, µM (top dose mostly 79.9 µM), for inactives: at the highest dose activity change, negative = inhibition, most hits filed as inhibitors | FH coupled MDH/diaphorase resazurin fluorescence, 15 min | Fumarate hydratase, mitochondrial (Homo sapiens), P07954; further: potency means the concentration at half of the fitted maximal effect; on the % scale 0 is the no-effect control and ±100 the full control effect; the screen sought activators but most active calls are inhibition curves; nearly all actives have a fitted effect of over 45% in size
NTMT1 inhibitor: blocks human N-terminal methyltransferase 1 activity; Q9BV86; NTMT1 MTase-Glo SAH luminescence, purified enzyme; Potency, µM (titrated, usually from 114 µM), inactives show top-dose activity change, negative = inhibition, hits mostly inhibitors; 59,000 compounds, 2.5% hits;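 further: potency means the concentration at half of the fitted maximal effect; plate controls were DMSO vehicle for no effect and no enzyme for full effect; nearly all actives have a fitted effect of over 65% in size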
Target sequence (Q9BV86 whole entry, looked up): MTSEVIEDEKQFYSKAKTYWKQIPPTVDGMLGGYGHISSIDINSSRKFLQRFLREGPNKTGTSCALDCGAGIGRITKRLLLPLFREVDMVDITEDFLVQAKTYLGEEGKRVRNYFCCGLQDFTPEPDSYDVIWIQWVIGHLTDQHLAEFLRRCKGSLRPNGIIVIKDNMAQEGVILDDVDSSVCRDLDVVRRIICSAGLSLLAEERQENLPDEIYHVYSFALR
GPR32 ag: activates human resolvin D1 receptor GPR32; 48,000 compounds, 2.5% hits; CHO-K1 GPR32 beta-arrestin PathHunter luminescence, 90 min; zero percent set by DMSO-only wells; activation, % at 76.9 µM; AID 1346428; O75388;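 active means activation of at least 60% and not above a set upper limit, about 1 call in 100 departs from these limits; inconclusive means activation of 40% to 60%, or above that upper limit; inactive means activation under 40%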; further: 0% is about no effect
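Beta-arrestin recruitment read-out: luminescence from complemented beta-Gal in CHO-K1 GPR32 PathHunter cells, measured 1 h after detection reagent at ambient temperature following 90 min compound exposure at 37 °C; DMSO served as basal (EC0) control.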
OvCa metastasis: inhibitors of ovarian cancer cell adhesion and invasion in omental model. SKOV3ip1-GFP adhesion/invasion on 3D omental model, fluorescence. Potency, µM (titrated, usually from 45.8 µM), without a hit: top-dose activity change, negative = inhibition, hits mostly inhibitors. 46,000 compounds, 0.1% hits. AID 1963576;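 further: potency means the concentration at half of the fitted maximal effect; plate controls were DMSO wells for no effect and tomatine positive control wells for full effect; nearly all actives have a fitted effect of over 65% in size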
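qHTS, 4-pt dose (0.36-46 umol/L); SKOV3ip1-GFP, 1,200 cells/well, no FBS; primary omental fibroblast/mesothelial co-culture 48 h pre-grown; 2 h RT + 16 h 37 C; PBS wash, 4% PFA; GFP count 488/509 nm.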
* = called active by the depositor; i = inactive; ? = inconclusive; / = not tested or not shown; ! = not active in a repeat; [ ] = remark or other dose. Unless noted, the call rests on the fitted dose curve; in most records, active means well fitted curve in the direction sought with a large enough effect; inconclusive means small, poorly fitted or top-dose-only effect, or another doubt; inactive means no such curve, though single readings can be large; an effect the other way counts as inactive or inconclusive.

SMILES	FH mod	NTMT1 inhibitor	GPR32 ag	OvCa metastasis
CCOc1ccc(CCNC(=O)c2cn(-c3cccc(OC)c3)c(=O)c3ccccc23)cc1	-17.4%	3.9%	-24.1	?
O=S(=O)(Nc1nccs1)c1ccc(NCc2cc(Cl)ccc2O)cc1	/	3.1%	/	/
CN1CCc2c(sc3c2C(=O)NC(c2ccc(C(C)(C)C)cc2)N3)C1 (stereo not drawn)	-3.0%	79.4µM*	-7.0	-2.4%
C=CCNC1=C2C[C@@H](C)C[C@H](OC)[C@@H](O)[C@@H](C)C=C(C)[C@H](OC(N)=O)[C@@H](OC)C=CC=C(C)C(=O)NC(=CC1=O)C2=O	-4.6%[53.3 µM]	-4.3%[57.5 µM]	/	11.5%
Fc1ccc(CNc2ncnc3ccc(F)cc23)cc1	0.6%	-1.1%[57.5 µM]	/	2.0%
CCc1cccc(NC(=O)CCc2c(C)nc3c(c2C)c(=O)n(C)c(=O)n3C)c1	-4.4%	89.1µM*	11.9	i
COC(=O)COc1ccc(-c2nnc(Nc3ccc(O)cc3)c3ccccc23)cc1	-22.8%	9.9%	18.8	2.51µM*
Cc1ccc(C(=O)c2oc3ccccc3c2NC(=O)c2nc(S(C)(=O)=O)ncc2Cl)cc1F	27.3%	-0.3%	74.6*	-14.3%
NC(=O)c1cccc2[nH]c(-c3ccc(C4CCCN4)cc3F)nc12 (stereo not drawn)	1.4%	-3.3%[57.5 µM]	/	/
COc1cc(O)c2c(=O)c(O)c(-c3ccc(O)c(O)c3)oc2c1	-8.5%	25.1µM*	/	/
Cc1ccccc1NC(=O)C1CCN(S(=O)(=O)c2ccccc2)CC1	2.0%	-0.5%	11.7	22.5%
CCc1ccc(Sc2cc(C(=O)NCCCN3CCCC(C)C3)c3ccccc3n2)cc1 (stereo not drawn)	2.5%	-13.9%	88.0*	-10.8%
N=c1n(CCN2CCCCC2)c2ccccc2n1CC(O)COc1ccccc1 (stereo not drawn)	-24.9%	1.1%	65.4*	?
C[C@]1(O)CC[C@@H]2C(C(=O)O)=CO[C@@H](O[C@@H]3O[C@H](CO)[C@@H](O)[C@H](O)[C@H]3O)[C@@H]21	2.8%[53.3 µM]	12.1%[29.8 µM]	/	/
O=C(Oc1cccnc1)c1cccs1	/	15.7%	/	/
COc1ccc(CC(=O)NCCc2sc(-c3ccc(Cl)cc3)nc2C)cc1OC	7.7%	-7.4%	91.5*	i
COc1ccc(CCNC(=O)CCc2c(C)c3cc4c(C)coc4c(C)c3oc2=O)cc1OC	-6.4%	89.1µM*	-9.3	i
Cc1cc(N)c2cc(NC(=O)Nc3ccc4nc(C)cc(N)c4c3)ccc2n1	22.7%[53.3 µM]	20µM*	?	/
COc1ccccc1-c1nc(SCC(=O)c2ccc(Cl)cc2)n[nH]1	-12.1%	-2.2%	?	1.9%
Cc1cc(C)c(NC(=O)Nc2ccc3snnc3c2)c(C)c1	5.9%	-0.9%	62.8*	8.5%
Cn1ccc2c(OCC(=O)Nc3ccc(OC(F)(F)F)cc3)cccc2c1=O	-14.0%	-0.4%	35.6	i
O=C(C1CCN(c2ncnc3c2nc2n3CCCCC2)CC1)N1CCN(c2ccc(Cl)cc2)CC1	-1.8%	1.9%	-2.5	-5.4%
CC(=O)N1CCc2cc(CNS(=O)(=O)c3ccc(C(C)(C)C)cc3)ccc21	-3.4%	?	-3.8	7.5%
COc1cc(NS(=O)(=O)c2ccc3[nH]c4c(c3c2)CCCC4)cc(OC)c1OC	?	-16.1%	82.2*	i
O=c1c(-c2ccc(O)cc2)coc2cc(OC3O[C@H](CO)[C@H](O)[C@H](O)[C@H]3O)cc(O)c12 (stereo partly drawn)	?	24.1µM*	/	-37.6%
SMILES	FH mod	NTMT1 inhibitor	GPR32 ag	OvCa metastasis
C=CCn1c(=O)c2cnc(Nc3ccc(N4CCN(C)CC4)cc3)nc2n1-c1cccc(C(C)(C)O)n1	?	39.8µM*!	/	4.7%
Cc1nc2c(-c3ccccc3)c(C)nn2c(C)c1CCC(=O)Nc1ccccc1F	-10.1%	8.5%	60.5*	i
COc1ccc(-c2nc(C)c(CCNC(=O)Cc3ccc(F)cc3)s2)cc1OC	-6.8%	-23.8%	10.9	i
COc1ccc(-c2cc(C(F)(F)F)nc(SCCC(=O)Nc3c(C)cccc3C)n2)cc1	5.9%	16.9%	-12.9	i
CCCCc1ccc(-n2nc3cc(C)c(NC(=O)Cc4ccccc4)cc3n2)cc1	3.1%	79.4µM*	-64.8	20.6%
Cc1ccc(S(=O)(=O)N(CC(=O)Nc2ccc(C(C)C)cc2)Cc2ccccc2)cc1	?	-6.5%	-0.1	-0.1%
COc1ccccc1OCc1nc(-c2cccc(C)c2)no1	-28.2%	8.3%	76.8*	7.1%
CCOc1ccc(NC2SC(=O)N(Cc3ccccc3)C2=O)cc1 (stereo not drawn)	39.8µM*[activator]	2.2%	-43.7	-8.1%
